Laboratory results: the supplement of paper PMC10600219
Where a name gives a salt, the structure may show the parent alone. Over roughly 2,800 compounds, “cell viability relative to vehicle” has its median near 0.98; the lowest 2% begin near 0.45. This is one part of a sample in which the lowest values are shown more often than they occur.

These molecules were tested on NCI-H2228 alectinib-DTP (assay: cell viability relative to vehicle (fraction of vehicle); NCI-H2228 is an ALK-positive lung cancer line and DTP means drug-tolerant persister; higher = less growth inhibition). Conditions: 100 nM; treatment time 6 days.
In short: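 Parental NCI-H2228 cells and drug-tolerant persister cells (made with 1000 nM of a targeted drug for 13 days) were seeded in 384-well plates. The next day, the 3114-agent TargetMol anti-cancer compound library was added at 100 nM, with DMSO as vehicle. After 6 days, ATP was read with the CellTiter-Glo 3D Cell Viability Assay. Each value is cell viability relative to vehicle-treated cells.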
`COCc1c(-c2ccc(NC(=O)Nc3cc(C(F)(F)F)ccc3F)c(F)c2)c2c(N)ncnn2c1CN1CCOCC1` showed a cell viability of 0.632.
Molecule `C[C@@H]1CC[C@@]2(NC1)O[C@H]1C[C@H]3[C@@H]4CC=C5C[C@@H](O[C@@H]6O[C@H](CO)[C@@H](O[C@@H]7O[C@@H](C)[C@H](O)[C@@H](O)[C@H]7O)[C@H](O)[C@H]6O[C@@H]6O[C@@H](C)[C@H](O)[C@@H](O)[C@H]6O)CC[C@]5(C)[C@H]4CC[C@]3(C)[C@H]1[C@@H]2C` [Solamargine] has a cell viability of 1.06.
Molecule `CNC(=O)c1cccc(-c2ccc3c(N4CCOC[C@@H]4C)nc(N4CCOC[C@@H]4C)nc3n2)c1` [Vistusertib] has a cell viability of 0.594.
`COc1ccc(-c2ccc3c(N4CCOCC4)nc(N4C[C@@H](C)O[C@@H](C)C4)nc3n2)cc1CO` showed a cell viability of 0.765.
`COc1ccc(-c2ccc3c(N4CCOC[C@@H]4C)nc(N4CCOC[C@@H]4C)nc3n2)cc1CO` showed a cell viability of 0.377.
`COc1ccc([C@@H]2OC[C@H]3[C@@H]2CO[C@@H]3c2ccc3c(c2)OCO3)cc1OC` [Fargesin] gave a cell viability of 1.11.
For `O=C1c2cccc(O)c2C(=O)c2c(O)cccc21` [Antrapurol], the cell viability was 0.878.
`O=C1c2c(O)ccc(O)c2C(=O)c2c(NCCNCCO)ccc(NCCNCCO)c21` [Mitoxantrone] was tested, and the cell viability was 0.386.
`NCCNc1ccc(NCCN)c2c1C(=O)c1ccncc1C2=O` [Pixantrone dimaleate] gave a cell viability of 0.661.
`CC(C)=CCc1c(O)ccc(C(=O)/C=C/c2ccc(O)cc2)c1O` [Isobacachalcone] gave a cell viability of 1.01.
Molecule `Cc1ccc([N+](=O)[O-])cc1S(=O)(=O)N(C)/N=C/c1cnc2ccc(Br)cn12` has a cell viability of 0.172.
`Cc1ccc([N+](=O)[O-])cc1S(=O)(=O)N(C)/N=C/c1cnc2ccc(Br)cn12` [PIK-75  hydrochloride] gave a cell viability of 0.201.
`CC(C)n1cnc2c(NCc3ccccc3)nc(NCCCO)nc21` [Bohemine] was tested, and the cell viability was 0.951.
With `C=CCSC[C@H](N)C(=O)O` [S-allyl-L-cysteine] the cell viability was 1.06.
`CC(C)=CC[C@H](O)C1=CC(=O)c2c(O)ccc(O)c2C1=O` [Alkannin] showed a cell viability of 0.957.
`CC1=C(C(=O)Nc2ccc3[nH]ncc3c2)C(c2ccc(F)c(C(=O)NCc3ccccn3)c2)NC(=O)N1` (stereo not drawn) was tested, and the cell viability was 1.
In the case of `CC(C)(C#N)c1ccc(N2C(=O)OCc3cnc4ccc(-c5cnc6ccccc6c5)cc4c32)cc1`, the cell viability is reported as 0.925.
`CO[C@@H](C)Cn1c(=O)n(C)c2cnc3ccc(-c4cncc(C(C)(C)O)c4)cc3c21` was tested, and the cell viability was 0.513.
Molecule `Cn1c(=O)n(-c2ccc(C(C)(C)C#N)cc2)c2c3cc(-c4cnc5ccccc5c4)ccc3ncc21` [Dactolisib] has a cell viability of 0.435.
Molecule `O[C@@H]1[C@@H](O)[C@@H](OC/C=C/c2ccccc2)O[C@H](CO[C@@H]2OC[C@H](O)[C@H](O)[C@H]2O)[C@H]1O` [Rosavin] has a cell viability of 0.944.
With `C[C@@H]1CC(=O)Nc2cccc(-c3ccc4c(c3)c(-c3cnn(C)c3)nn4C)c2N1` the cell viability was 1.01.
Work on `O=C(Nc1nc(-c2ccc(O)c(O)c2)c(-c2ccccc2)s1)c1ccc(O)c(O)c1` yielded a cell viability of 1.03.
`CCCS(=O)(=O)Nc1ccc(F)c(C(=O)c2c[nH]c3ncc(-c4ccc(Cl)cc4)cc23)c1F` [Vemurafenib] showed a cell viability of 1.12.
With `CS(=O)(=O)Nc1cc(-c2ccc3ncnc(Nc4ccc(F)c(Cl)c4)c3c2)cnc1Cl` the cell viability was 0.997.
For `COc1ncc(-c2ccc3nccc(-c4ccnnc4)c3c2)cc1NS(=O)(=O)c1ccc(F)cc1F` [Omipalisib], the cell viability was 0.261.
`Nc1ccccc1C(=O)C[C@H](N)C(=O)O` [L-Kynurenine] was tested, and the cell viability was 0.987.
Molecule `N#CCC(C1CCCC1)n1cc(-c2ncnc3[nH]ccc23)cn1` (stereo not drawn) has a cell viability of 1.16.
`CN1CCN(c2cc(-c3ccccc3)nc(N)n2)CC1` was tested, and the cell viability was 1.09.
For `CN1CC(=O)N2[C@H](c3ccc4c(c3)OCO4)c3[nH]c4ccccc4c3C[C@@H]2C1=O` [Tadalafil], the cell viability was 0.916.
For `COC(=O)[C@@H]1[C@H]2C[C@H]3c4[nH]c5ccccc5c4CCN3C[C@@H]2CC[C@@H]1O` [Yohimbine hydrochloride], the cell viability was 1.22.
Molecule `COC(=O)c1ccc([C@H]2c3[nH]c4ccccc4c3C[C@H](C(=O)OC)N2C(=O)CCl)cc1` has a cell viability of 0.0417.
Molecule `CCCNC(=O)c1cn2ncnc(Nc3cc(C(=O)NC4CC4)ccc3C)c2c1C` has a cell viability of 1.03.
In the case of `COc1ccc(-c2ccccc2)cc1NS(=O)(=O)c1cc(Cl)cc(Cl)c1O`, the cell viability is reported as 0.883.
